This note sets out measurements from PubChem BioAssay (NCI).

“And” between values parts separate entries of the source, which are not always exact repeats. Equal entries are not always repeated. The panel holds about 83,000 compounds, 20% with a hit somewhere; the sample as a whole holds those more often.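 Results are percent growth after 48 hours of single-concentration exposure. 100 means growth as in untreated cells, lower positive values show inhibition; negative values down to -100 show cell death.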 The source made the active and inactive calls. How the source made its calls: active means growth percent below 10; inactive means the rest.

Test systems include BT-549 breast; MDA-MB-435 melanoma; SW-620 colon; MCF7 breast; HCT-116 colon; HCC-2998 colon; KM12 colon.
Common to all, as to experiment: NCI-60 one-dose screen, 48 h (100 = growth as untreated, 0 = no growth, -100 = all killed)
What all share (settings): 10 µM unless noted

Consider `COc1ccc(/C=N/NC(=O)c2cnn(CC(O)Cc3ccccc3)c2N)cc1OC1CCCC1` (stereo unspecified), for which the growth in the test on BT-549 breast is 75.7% (inactive); with MDA-MB-435 melanoma, 100% (inactive); with SW-620 colon, 98.9% (inactive); in the test on MCF7 breast, 83.7% (inactive); in the test with HCT-116 colon, 90.4% (inactive); with HCC-2998 colon, 116% (inactive). Besides, the growth in the test with KM12 colon is 35.2% (inactive).
For `NS(=O)(=O)c1ccc(C(=O)N/N=C(\CS(=O)(=O)c2ccccc2)c2cc3cc(Br)ccc3o2)cc1`, the growth in the test on BT-549 breast was 101% (inactive); with MDA-MB-435 melanoma, 73% (inactive); with SW-620 colon, 94.6% (inactive); in the test on MCF7 breast, 72.3% (inactive); in the test with HCT-116 colon it was 90.5% (inactive); in the test with HCC-2998 colon, 94.2% (inactive). Also, in the test with KM12 colon, the growth is 85.6% (inactive).
`Cn1c(=O)c2c(-c3ccccc3F)n(-c3ccc4c(c3)OCO4)cc2n(C)c1=O`: the growth in the test with BT-549 breast was 95.1% (inactive); with MDA-MB-435 melanoma, 88.6% (inactive); with SW-620 colon it was 102% (inactive); in the test on MCF7 breast, 94.5% (inactive); in the test with HCT-116 colon it was 85.8% (inactive); in the test with HCC-2998 colon, 92.2% (inactive). In the test with KM12 colon, the growth was 102% (inactive).
For the compound `CCN1C(=O)C2(Nc3ccccc3S2)c2cc(C)ccc21` (stereo unspecified), the growth in the test with BT-549 breast is 110% (inactive); in the test on MDA-MB-435 melanoma, 102% (inactive); in the test with SW-620 colon, 96.5% (inactive); with HCT-116 colon, 96.7% (inactive); with HCC-2998 colon it was 105% (inactive); with KM12 colon, 107% (inactive).
Regarding `CCCCCCCC/C=C\CCCCCCCCOc1cccc(CC(=O)NCC[N+]2(C)CCOCC2)c1`, the growth in the test with BT-549 breast was 98.8% (inactive); in the test with MDA-MB-435 melanoma, 94% (inactive); with SW-620 colon, 89.1% (inactive); in the test on MCF7 breast it was 83.8% (inactive); with HCC-2998 colon, 80.6% (inactive); with KM12 colon, 64.1% (inactive).
Consider `CN1CCc2c(c3ccccc3c3ccccc23)C1`, for which the growth with BT-549 breast is 94.7% (inactive); with MDA-MB-435 melanoma it was 51.4% (inactive); with SW-620 colon, 28.7% (inactive); with MCF7 breast, 26.4% (inactive); with HCT-116 colon, 16.9% (inactive); in the test with HCC-2998 colon it was 70% (inactive). In addition, the growth in the test with KM12 colon was 39.1% (inactive).
`FC(F)(F)Oc1ccc2c(c1)C[C@H]1C[C@@H](c3ccoc3)N2O1`: the growth in the test on BT-549 breast is 112% (inactive); in the test with MDA-MB-435 melanoma, 88.8% (inactive); with SW-620 colon it was 110% (inactive); with MCF7 breast, 98.6% (inactive); in the test on HCC-2998 colon, 97.5% (inactive); in the test on KM12 colon it was 103% (inactive).
Turning to `O=C(NC1CC1)c1cc2n(n1)CC(c1ccccc1)N2` (stereo unspecified), the growth is 99.7% (inactive) in the test with BT-549 breast; 99.4% (inactive) with MDA-MB-435 melanoma; 95.4% (inactive) with SW-620 colon; 85.9% (inactive) in the test on MCF7 breast; 101% (inactive) in the test with HCC-2998 colon; 102% (inactive) in the test with KM12 colon.
For the compound `COc1ccc2c3c(c(=O)n(C)c2c1OC)C=CC(C)(C)O3`, the growth with MCF7 breast was 4.77% [100 µM] (active) and 0.153% [100 µM] (active).
The same measure, in the same setting: to `Nc1cc2c3c(cccc3c1)C(=O)N(c1ccc(OCCN3CCCC3)cc1)C2=O` belongs -78.2% [100 µM] (active) and -100% [100 µM] (active).
As to `Cc1cc(=O)[nH]n1-c1cc(Cl)ccc1N`, the growth in the test with BT-549 breast is 87.1% (inactive); in the test on MDA-MB-435 melanoma it was 111% (inactive); in the test with SW-620 colon, 113% (inactive); with MCF7 breast, 101% (inactive); in the test with HCT-116 colon, 95.6% (inactive); with KM12 colon, 119% (inactive).
In the case of `CCCCC(CCCC)(S(=O)(=O)CC)S(=O)(=O)CC`, the growth in the test with BT-549 breast is 96.6% (inactive); in the test on MDA-MB-435 melanoma it was 97.4% (inactive); in the test with SW-620 colon, 102% (inactive); in the test with MCF7 breast, 105% (inactive); with HCC-2998 colon, 111% (inactive); in the test with KM12 colon, 96.7% (inactive).
On to `O=[N+]([O-])c1cccc(-c2ncnc(-c3cccc([N+](=O)[O-])c3)n2)c1`, for which the growth in the test with MCF7 breast was 55.1% [100 µM] (inactive) and 68.9% [100 µM] (inactive).
On to `CCCCC(O)Cn1ncc(C(=O)OCC)c1NC(=O)NCc1ccccc1C(F)(F)F` (stereo unspecified), for which the growth in the test with BT-549 breast was 92% (inactive); in the test on MDA-MB-435 melanoma, 99.5% (inactive); with SW-620 colon, 104% (inactive); in the test on MCF7 breast, 94.1% (inactive); with HCC-2998 colon, 108% (inactive); in the test on KM12 colon, 101% (inactive).
Turning to `CCCCCCCC/C=C\CCCCCCCCOc1cccc(CC(=O)NCC[N+]2(C)CCCCC2)c1`, the growth in the test with BT-549 breast is 95.3% (inactive); in the test on MDA-MB-435 melanoma it was 82.1% (inactive); in the test with SW-620 colon, 59.7% (inactive); in the test with HCT-116 colon it was 71.5% (inactive); with HCC-2998 colon, 67.9% (inactive); in the test with KM12 colon, 43.6% (inactive).
As for `CC(C)(C)O/N=C/c1cc(NC(=S)c2ccsc2)ccc1Cl`, the growth with MCF7 breast is -74.5% [100 µM] (active) and -71.7% [100 µM] (active).
For the compound `FCOC(C(F)(F)F)C(F)(F)F`, the growth with BT-549 breast was 103% (inactive); in the test with MDA-MB-435 melanoma, 103% (inactive); in the test with SW-620 colon, 101% (inactive); with MCF7 breast, 101% (inactive); in the test with HCC-2998 colon, 104% (inactive); in the test on KM12 colon, 103% (inactive).
Regarding `CC(C)(C)N/N=C(\C(=O)Nc1ccc([N+](=O)[O-])cc1[N+](=O)[O-])c1nc2ccc([N+](=O)[O-])cc2[nH]c1=O`, in the test on MCF7 breast, the growth was 56.5% [100 µM] (inactive) and 7.04% [100 µM] (active).
Consider `Cc1ccccc1-n1nnc(C(=O)Nc2nc(-c3ccccc3)c(-c3ccccc3)s2)c1C`, for which the growth with BT-549 breast is 89.7% [50 µM] (inactive); in the test on MDA-MB-435 melanoma, 82.7% [50 µM] (inactive); in the test with SW-620 colon, 87.3% [50 µM] (inactive); with HCT-116 colon, 62.6% [50 µM] (inactive); in the test on HCC-2998 colon, 99.1% [50 µM] (inactive); in the test with KM12 colon, 81.4% [50 µM] (inactive).
In the case of `CCCCCCCCCCCCCCNc1nc(CO)ncc1-c1ccc(C(F)(F)F)cc1`, the growth was 110% (inactive) in the test with BT-549 breast; 102% (inactive) in the test with MDA-MB-435 melanoma; 103% (inactive) in the test with SW-620 colon; 96.2% (inactive) in the test with MCF7 breast; 99.4% (inactive) with HCC-2998 colon; 99.4% (inactive) with KM12 colon.
Consider `CN(C)c1ccc(/C=C(\C#N)c2cc3ccccc3n2C)cc1`, for which the growth with BT-549 breast was 37.6% (inactive); with MDA-MB-435 melanoma, -26.9% (active); in the test on SW-620 colon it was 21% (inactive); in the test with MCF7 breast, 15.1% (inactive); in the test on HCC-2998 colon, 20.1% (inactive); in the test on KM12 colon it was 18.5% (inactive).
For the compound `CCN(CC)c1ccc(/C=C(\C#N)c2cc3ccccc3[nH]2)cc1`, the growth with BT-549 breast is 69.5% (inactive); with MDA-MB-435 melanoma, 1.8% (active); in the test with SW-620 colon, 23.3% (inactive); in the test with MCF7 breast, 23.7% (inactive); in the test on HCC-2998 colon, 77.8% (inactive); in the test with KM12 colon, 21.7% (inactive).
